Compound activity deposited in PubChem BioAssay by NMMLSC.
Sampled rows, rich in hits. Any-hit rate of the full collection: about 3.5%.
Autofluor counter: flagged as autofluorescent in microsphere protease counterscreen; compound autofluorescence counterscreen, microsphere flow cytometry; active compounds read high; fluorescence intensity (test concentration not listed); actives 3.1% (n = 360,000); in the data active means fluorescence intensity above about 16000; inconclusive means no clear call, values can overlap the other calls
BoNT A protease: BoNT A light chain protease inhibition | multiplex microsphere protease substrate cleavage, flow cytometry | inhibition, % at 10 µM | actives 0.17% (n = 360,000)
Anthrax LF prot: inhibitors of Bacillus anthracis lethal factor protease. inhibition, % at 10 µM. P15917. actives 0.12% (n = 360,000). multiplex microsphere protease cleavage assay, LF
Target sequence (P15917 whole entry, looked up): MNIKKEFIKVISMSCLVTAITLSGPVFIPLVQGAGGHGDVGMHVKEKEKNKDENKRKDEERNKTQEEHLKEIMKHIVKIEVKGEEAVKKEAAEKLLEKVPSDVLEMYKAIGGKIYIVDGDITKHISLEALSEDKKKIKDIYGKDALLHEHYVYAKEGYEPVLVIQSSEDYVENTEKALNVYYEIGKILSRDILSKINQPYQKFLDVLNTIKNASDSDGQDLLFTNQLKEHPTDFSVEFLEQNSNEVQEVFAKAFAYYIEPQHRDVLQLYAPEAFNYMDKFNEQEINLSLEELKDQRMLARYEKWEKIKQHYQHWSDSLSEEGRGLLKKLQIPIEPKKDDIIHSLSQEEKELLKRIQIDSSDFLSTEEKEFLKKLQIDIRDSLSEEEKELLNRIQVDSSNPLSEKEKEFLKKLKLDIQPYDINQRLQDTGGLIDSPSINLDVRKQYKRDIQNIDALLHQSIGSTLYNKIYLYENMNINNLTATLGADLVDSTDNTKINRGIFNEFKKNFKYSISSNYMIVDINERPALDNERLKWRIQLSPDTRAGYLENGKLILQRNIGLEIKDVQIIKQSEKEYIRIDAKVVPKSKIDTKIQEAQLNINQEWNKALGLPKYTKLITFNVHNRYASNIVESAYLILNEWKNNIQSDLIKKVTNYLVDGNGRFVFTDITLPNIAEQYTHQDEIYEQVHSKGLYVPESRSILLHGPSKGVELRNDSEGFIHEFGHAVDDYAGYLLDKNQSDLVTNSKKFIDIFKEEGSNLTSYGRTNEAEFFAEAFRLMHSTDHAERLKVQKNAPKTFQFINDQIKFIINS
BoNT-F LC inh: blocks Botulinum neurotoxin F light chain protease; Multiplex microsphere protease cleavage assay, flow cytometry; inhibition, % at 10 µM; actives 0.22% (n = 360,000); in the data active means inhibition above about 35%, passing the limit was not always enough; inconclusive means no clear call, values can overlap the other calls
Each line names hits and unclear results; the compound was inactive in the other large screens. Unless noted, no stated cut-off is given here; in the data, active means inhibition above about 30%; inconclusive means no clear call, values can overlap the other calls; inactive means below that.

COc1ccc(C(=O)/C=C/Nc2cccc(O)c2)cc1	Autofluor counter 20620, BoNT A protease inconclusive
Cc1cc(NS(=O)(=O)c2c(C)[nH]c(=O)[nH]c2=O)ccc1Br	none
CC(=O)OCc1c(C(F)(F)F)nn(C)c1Oc1ccccc1	Autofluor counter 17428
Cn1c(SCC(=O)N2CCOCC2)nnc1-c1ccco1	none
Cc1nn(C(C)C)c(C)c1CN1CCC(C(=O)Nc2cccc(-c3cccc(F)c3)c2)CC1	none
CCOC(=O)CNc1c(-c2ccc(O)cc2)nc2ccc(Cl)cn12	Autofluor counter 23767
CCc1ccc(CN(C)C(=O)CC2C(=O)NCCN2Cc2ccoc2)cc1 (stereo not drawn)	none
CCN(CC)C(=O)CSc1nc2c(sc(=S)n2-c2ccccc2)c(=O)n1Cc1ccco1	Autofluor counter 21125
Cn1c(=O)c2cc(S(=O)(=O)NCCC(=O)NCCc3ccc(Cl)cc3)ccc2n(C)c1=O	Autofluor counter 17176
COCc1n[nH]c(=S)n1-c1cccc2ccccc12	Autofluor counter 23066
Cc1c(C2N3CC4(C)CN2CC(C)(C3)C4=O)c2ccccc2n1C (stereo not drawn)	Autofluor counter 22039
CCCn1c(=S)[nH]c2cc(C(=O)N3CCc4ccccc43)ccc2c1=O	Autofluor counter 21147
Cc1ccccc1Cn1ccc(-c2ccc3c(c2)OCO3)n1	Autofluor counter 20609, BoNT A protease inconclusive
COc1ccc(C)cc1S(=O)(=O)N1CCCCCC1	none
CCOc1ccc(CCNC(=O)CN(C)S(=O)(=O)c2ccc3c(c2)CCC(=O)N3)cc1OCC	Autofluor counter 23279
COc1ccccc1-n1c([S-])c(C(=O)Nc2ccccc2C(F)(F)F)[n+]2ccc(C(=O)NCCO)cc12	BoNT A protease 36
CC(=O)O/N=C/c1c(N2CCOCC2)n(C)c2ccccc12	Autofluor counter 23889
O=C(NNC(=O)c1ccc(Cn2cccn2)o1)NC12CC3CC(CC(C3)C1)C2	none
O=C(NCCN1CCN(Cc2ccccc2Cl)CC1)Nc1ccccc1	Autofluor counter 23034
O=C1[C@@H]2[C@H](Cc3ccc(O)cc3)N[C@]3(C(=O)Nc4ccccc43)[C@@H]2C(=O)N1c1ccc(F)cc1	none
COc1ccc(S(=O)(=O)Nc2cccc(Cl)c2)cc1OC	Autofluor counter 20245
CCOC(=O)C1=C(C)Nc2ncnn2C1/C=C/c1ccccc1 (stereo not drawn)	Autofluor counter 20063
COc1ccccc1/C=C/C(=O)Nc1nc(N)n(-c2ccccc2)n1	BoNT A protease inconclusive, BoNT-F LC inh inconclusive
Cc1cc(Cl)ccc1NS(=O)(=O)c1c(C)[nH]c(=O)[nH]c1=O	none
C=CC(=O)NC(NC(=O)C=C)c1ccc(Br)cc1	Autofluor counter 21256, BoNT A protease inconclusive
COCCNC(=O)Cn1ccc2cc(S(=O)(=O)N3CCCCCC3)ccc21	none
O=C(NCc1ccccc1Cl)C1CCN(S(=O)(=O)N2CCCCCC2)CC1	Autofluor counter 17397
C[C@@H]1CN([C@@H](C)CO)C(=O)CCCn2nncc2CO[C@@H]1CN(C)S(=O)(=O)c1cccs1	none
O=C(c1ccc(Cl)cc1)N1CCC(c2nc(-c3cccs3)no2)CC1	Autofluor counter 23989
Cc1ccc2cccnc2c1NC(=S)NC(=O)c1ccccc1	Autofluor counter 22969, BoNT A protease inconclusive
CCN(CC(=O)NCc1cccs1)C(=O)c1cc(Br)ccc1O	none
CCCCN(C(=O)c1cccc(S(=O)(=O)N(CC)c2ccccc2)c1)c1c(N)n(CCCC)c(=O)[nH]c1=O	none
O=C(c1ccccc1)c1ccc[nH]1	none
CCCn1c(SCC(=O)Nc2cc(C)on2)nc2c1c(=O)n(C)c(=O)n2C	Autofluor counter 22114
O=C(C1CCCN(S(=O)(=O)Cc2ccccc2)C1)N1CCC(Cc2ccccc2)CC1 (stereo not drawn)	Autofluor counter 21341
Cc1ccc(C(=O)NCc2ccccn2)c(Cl)c1	none
CCn1c(=O)c2c(nc(SCC(=O)N3CCCC(C)C3)n2C)n(C)c1=O (stereo not drawn)	none
Cc1ccc(-c2nn(-c3cc(Cl)ccc3[N+](=O)[O-])c(=O)c3ccccc23)cc1	Autofluor counter 24146
Cc1cc(C)c(-c2cc(C(=O)Nc3c(C)n(C)n(-c4ccccc4)c3=O)[nH]n2)c(O)c1	none
COc1ccc(S(=O)(=O)N(C)c2ccc(C(=O)NCCC(C)C)cc2)cc1	Autofluor counter 19593, BoNT A protease inconclusive
Cc1ccc(S(=O)(=O)N2CCC(C(=O)NCCN3CCCCCC3)CC2)cc1	Autofluor counter 18618, BoNT A protease inconclusive
O=C(c1cccs1)N(Cc1ccccn1)Cc1ccco1	Autofluor counter 24079
CC1=C(C)CC(C(=O)NCCc2ccc(F)cc2)C(C(=O)O)C1 (stereo not drawn)	none
CCOc1ccc2[nH]c(=O)c(C(c3nnnn3C3CCCCC3)N3CCN(C)CC3)cc2c1 (stereo not drawn)	none
CCc1c(C)nc2c(C#N)c[nH]n2c1=O	none
Cc1cccc(C)c1NC(=O)N1CCC(c2nc3ccccc3o2)CC1	Autofluor counter 23165, BoNT A protease inconclusive
Cc1c(O[C@@H]2O[C@H](CO)[C@@H](O)[C@H](O)[C@H]2O)c(CO)c(O[C@@H]2O[C@H](CO)[C@@H](O)[C@H](O)[C@H]2O)c2c1O[C@@H](c1ccccc1)C[C@@H]2O	none
COC[C@H]1CCCN1c1ccc2c(c1)O[C@@H](COCc1ccccc1)CN([C@H](C)c1ccccc1)S2(=O)=O	none
CCC(=O)c1ccccc1OCCCN1CCC(Cc2ccccc2)CC1	BoNT-F LC inh inconclusive
CCOC(=O)c1cc2c(OC)c(OC)ccc2c2[nH]cc(C#N)c(=O)c12	none
COc1ccc(S(=O)(=O)Nc2cc(C(=O)NCCCOC(C)C)ccc2N2CCOCC2)cc1	none
OCCCn1c(-c2ccccc2)nc(=S)c2c1CCCC2	Autofluor counter 21784, BoNT A protease inconclusive
COc1ccc(-c2ccc(SCC(=O)N3CC(=O)Nc4ccccc43)nn2)cc1	none
O=C(Cc1csc(N2CCOCC2)n1)N/N=C/c1ccc(F)cc1	Autofluor counter 20712
CCCn1c(SCC(=O)NCc2ccco2)nc2c1c(=O)n(C)c(=O)n2C	Autofluor counter 22819
Cc1cccc(Cn2c(Sc3nc(C)cs3)nc3c2c(=O)[nH]c(=O)n3C)c1	Autofluor counter 19241, BoNT A protease inconclusive
COc1ccc(CNCC(O)(c2ccc(Cl)cc2)c2ccc(Cl)cc2)cc1	Autofluor counter 21174
O=C(Nc1ccc(S(=O)(=O)Nc2ccccn2)cc1)c1cccc(Br)c1	none
CCn1c(COc2cccc(OC)c2)nnc1SCC(=O)Nc1cc(OC)ccc1OC	Autofluor counter 23149
COC(=O)c1ccc(CN2CCC(Oc3cccc(C(=O)N4CCOCC4)c3)CC2)cc1	none
CCc1ccc(NC(=O)Cn2nc(C)n3cccc3c2=O)cc1	none
Cc1ccc(C(=O)OCC(=O)NC2CCCc3ccccc32)o1 (stereo not drawn)	none
Cc1c(NC(=O)C(=O)/C=C(/O)c2ccccc2)c(=O)n(-c2ccccc2)n1C	none
COC(=O)NNC(=O)/C=C/c1ccccc1	none
CCNc1nc(SCC(=O)Nc2ccc(Cl)c(Cl)c2)nc(N(C)C)n1	none
CCOc1cc(C(=O)Nc2cnccn2)cc(OCC)c1OCC	Autofluor counter 20443
CC(C)OC(=O)c1c(NC(=O)CCn2nnc3ccccc32)sc2c1CCCC2	Autofluor counter 20341, BoNT A protease inconclusive
CCCCn1c(SCC(=O)NC(=O)Cc2ccccc2)nc2ccccc2c1=O	none
Clc1ccccc1-c1nnc2sc(-c3ccco3)nn12	Autofluor counter 23775
COc1cc2cc(C(c3nnnn3C3CCCC3)N3CCCCC3)c(=O)[nH]c2cc1OC (stereo not drawn)	Autofluor counter 19432
COc1ccc(NS(=O)(=O)c2ccc(OC)c(OC)c2)cc1OC	none
